# Source: PubChem (several laboratories)
# In the library only some 2.2% were active in any assay of this set; here they are far more common.
# JMJD2C inh – inhibitors of human GASC-1 (JMJD2C) demethylase | Q9H3R0 | GST-JMJD2C(1-420) H3K9me3 demethylation, DELFIA europium | inhibition, % at 2.35 µM | hit rate 0.069% among 330,000 | AID 2099;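 active = more than half of a compound's replicate wells show inhibition beyond 50%, single wells judged on their own value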;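 also: signal counts dimethyl H3K9 product captured on neutravidin plate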
# Target sequence (Q9H3R0 1-420 limits assumed): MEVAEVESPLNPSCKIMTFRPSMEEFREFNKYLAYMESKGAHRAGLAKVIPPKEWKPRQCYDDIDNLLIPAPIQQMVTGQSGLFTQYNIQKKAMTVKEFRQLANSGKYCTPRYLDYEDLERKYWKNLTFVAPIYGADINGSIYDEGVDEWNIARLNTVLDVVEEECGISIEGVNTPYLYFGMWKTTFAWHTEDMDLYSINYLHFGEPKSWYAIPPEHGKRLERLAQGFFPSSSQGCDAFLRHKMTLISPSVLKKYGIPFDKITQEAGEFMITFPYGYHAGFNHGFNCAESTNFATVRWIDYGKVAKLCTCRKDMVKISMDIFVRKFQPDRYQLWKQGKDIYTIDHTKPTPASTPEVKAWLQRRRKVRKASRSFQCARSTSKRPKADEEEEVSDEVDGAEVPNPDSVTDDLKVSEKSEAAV
# Mot1-301 SUMO – SUMOylation pathway inhibition by Mot1-301 growth rescue. S. cerevisiae Mot1-301 growth rescue, ATP luminescence, 38.5C; percent above DMSO median, 100 means doubled. hit rate 1% among 320,000. growth rescue, % at 18.8 µM;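 active = every valid replicate shows activation above 250% relative to neutral control wells; inactive = the rest, any valid replicate at or below 250%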
# HDAC3 inh – human HDAC3 inhibition. O15379. recombinant HDAC3, fluorogenic peptide/trypsin coupled, fluorescence. inhibition, % at 8.3 µM. hit rate 0.15% among 320,000. AID 2718; in the data active = inhibition above about 26%, passing the limit was not always enough
# PvdQ inh – P. aeruginosa PvdQ acylase inhibition; purified PvdQ acylase, fluorescence plate reader; inhibition, % at 10 µM; hit rate 0.063% among 340,000; in the data active = inhibition above about 30%, passing the limit was not always enough
# pCIP destab – p/CIP protein destabilization. hit rate 0.01% among 290,000. Q05BA5. AID 1984. F442A p/CIP-EGFP cells, EGFP fluorescence, 16 h. decrease of EGFP signal, % at 10 µM;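 active = EGFP signal decrease of at least 30% at 10 µM or well 3 SD below plate mean, unless failing retest; inactive = the rest, including hits failing retest or dose response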
# PHOSPHO1 block – blocks human PHOSPHO1 phosphatase activity | Q8TCT1 | recombinant PHOSPHO1, absorbance phosphatase assay | inhibition, % at 13.3 µM | hit rate 1.1% among 290,000 | AID 1565; in the data active = inhibition above about 60%
# A number is an active result; 0 = inactive; - = no result shown; ! = repeats disagree.
SMILES,JMJD2C inh,Mot1-301 SUMO,HDAC3 inh,PvdQ inh,pCIP destab,PHOSPHO1 block
CC(C)C(=O)Nc1sc2c(c1-c1nc3ccccc3[nH]1)CCCC2,0,0,0,0,0,103.6
COc1cc(NC(=O)C2CCCN(c3ncnc4c3nc3n4CCCCC3)C2)cc(OC)c1OC (centres undefined),0,0,0,0,0,0
COC(=O)C(C)Sc1nc2c(c(=O)n(C)c(=O)n2C)n1CCC(C)C (centres undefined),0,961,0,0,0,0
Cc1ccn2c(CNCCn3nc(C)cc3C)c(C(=O)N3CCCCCC3)nc2c1,0,533.9,0,0,0,0
CC1CN(c2oc(-c3ccco3)nc2S(=O)(=O)c2ccccc2)CC(C)O1 (centres undefined),0,0,0,0,0,75.8
COc1ccc(N(C(=O)c2ccco2)C(C(=O)NC2CCCC2)c2ccccc2)cc1 (centres undefined),0,0,0,0,0,0
COc1cccc2c(=O)c3ccoc3n(C)c12,0,350.3,0,0,0,0
CN(C(=O)CSc1ncccc1C(=O)O)c1ccccc1,0,0,0,0,0,0
COc1ccccc1C1CC(c2cccs2)=NN1C(=O)CCC(=O)O (centres undefined),0,0,0,0,0,-
COC(=O)c1[nH]c2ccccc2c1NC(=O)C(C)N1CC(C)OC(C)C1 (centres undefined),0,0,0,0,0,0
COc1ccc(C(=O)NC2CCN(CC(=O)NCc3cccc(OC)c3)CC2)cc1,0,0,0,0,0,0
CC(=O)Nc1ccc(C(=O)N/C(=C/c2ccccc2)C(=O)NCc2ccco2)cc1,0,0,0,0,0,0
O=C1SCCC1NS(=O)(=O)c1ccc([N+](=O)[O-])cc1 (centres undefined),0,0,0,0,0,0
CCCCCCCCCC(=O)O,-,-,-,0,-,-
COc1ccccc1/C=C/CN1CCC(n2nccc2NC(=O)C2CC2)CC1,0,0,0,0,0,62.8
COc1ccccc1C1CC(c2cccs2)=Nc2ccccc2S1 (centres undefined),0,0,0,0,0,94
C=CCN(C(=O)CC(NC(C)=O)c1ccccc1)c1nc(-c2ccc(S(C)(=O)=O)cc2)cs1 (centres undefined),0,0,0,0,0,0
Cc1ccc(Nc2nc(/N=C/NO)n[nH]2)cc1C,0,0,0,0,0,64.7
O=C(CCc1nnc(CCCc2ccccc2)o1)NCCN1CCOC1=O,0,0,0,0,0,0
CCC/C=C(\CCC)C(NS(=O)(=O)c1ccc(C(F)(F)F)cc1)c1ccccc1 (centres undefined),0,0,26.6,-,0,0
CCc1ccc(-c2cc(C)no2)cc1S(=O)(=O)NCCCN1CCN(c2ccccc2)CC1,0,0,0,0,0,0
CC(=O)c1ccc(NC(=O)C(C)NCc2ccccc2Cl)cc1 (centres undefined),0,0,0,0,0,0
Cc1ccccc1NS(=O)(=O)c1ccc(OCC(=O)NCc2cccnc2)cc1,0,385.1,-,0,0,0
CCOC(=O)COn1c(=O)c(-c2ccc(F)cc2)[n+]([O-])c2ccccc21,0,0,0,0,0,0
CCOC(=O)c1cnc(-c2ccccc2)nc1N,0,0,0,77,0,0
SMILES,JMJD2C inh,Mot1-301 SUMO,HDAC3 inh,PvdQ inh,pCIP destab,PHOSPHO1 block
COc1ccc(C(=O)NC2CCSc3ccccc32)cc1S(=O)(=O)N1CCOCC1 (centres undefined),0,0,-,0,-,-
COc1cccc(C(=O)NCc2n[nH]c(=S)n2-c2cccc(C)c2)c1,0,0,0,0,0,87
Cc1cc(NC(=O)c2ccc(C)c([N+](=O)[O-])c2)no1,0,0,0,0,0,0
COc1cc(C(=S)N2CCC(C)CC2)ccc1O,0,0,0,0,0,66.0
COC(=O)N1C(=O)[C@](c2ccsc2)(C(C)C)N1C(=O)OC,0,0,0,0,0,67
COc1ccccc1CCC(=O)Oc1ccc(C#N)cc1OC,0,0,0,0,0,0
C=CCNC(=S)NNC(=O)c1ccc(OCC(C)C)cc1,0,0,0,0,0,60
CC(C)C(C)(C#N)NC(=O)CSc1nc(C2CCCCC2)n(-c2ccccc2)n1 (centres undefined),0,0,0,0,0,0
CCN1CCN(C(=O)CCCn2c(C)c3cnn(-c4ccccc4)c(=O)c3c2C)CC1,0,332.4,0,0,0,0
COc1ccc(N2CSC3=C(C#N)C(c4ccc(OC)c(OC)c4)CC(=O)N3C2)c(OC)c1 (centres undefined),0,0,40,0,0,0
O=C(CSc1nnc(COc2ccccc2)n1-c1ccccc1)c1ccccc1,0,0,0,0,0,76
Cc1ccc(C23CC4CC(CC(CN)(C4)C2)C3)cc1,0,-,-,0,0,60.0
CC1CCN(S(=O)(=O)c2ccc(C(=O)Nc3ncccc3O)cc2)CC1,0,0,64,0,0,0
O=c1c2cnn(-c3ccccc3)c2nc(-c2ccco2)n1-c1ccccc1,-,0,0,0,0,0
COc1ccc(C(=O)NCC(=O)N2CCC(Cc3ccccc3)CC2)cc1OC,-,-,-,0,-,-
C=CCNC(=S)NNC(=O)c1ccc(OCC)cc1,0,0,0,0,0,0
COc1ccc(S(=O)(=O)NCC(=O)N(CC2CCCO2)C(C(=O)NC2CCCC2)C(C)C)cc1 (centres undefined),0,0,0,0,0,0
O=C(CSc1nc2cc(Cl)ccc2s1)c1cc2ccccc2o1,0,0,0,0,0,102
COc1cccc(NC(=O)CSc2nnc(-c3cccc(OC(C)C)c3)n2N)c1,0,0,-,0,0,88
Cc1ccc(N2CC(C(=O)OCC(=O)Nc3ccccc3C)CC2=O)cc1 (centres undefined),0,0,0,0,-,-
CCOc1ccccc1N1CCN(S(=O)(=O)c2cc(C)ccc2OC)CC1,0,0,0,0,0,0
CC(C)N1CCN(Cc2ccsc2)CC1CCO (centres undefined),0,0,0,0,0,0
CNC(=O)c1cc(S(=O)(=O)Nc2ccc3c(c2)OCO3)ccc1C,0,0,0,0,0,0
Cc1ccc(/C(C#N)=C\c2ccc(N3CCOCC3)o2)cc1,0,0,0,0,0,62
N=c1c2ccccc2nnn1-c1ccc(C(F)(F)F)cc1,0,0,0,0,0,0
SMILES,JMJD2C inh,Mot1-301 SUMO,HDAC3 inh,PvdQ inh,pCIP destab,PHOSPHO1 block
COc1ccccc1N1CCN(S(=O)(=O)c2cc(Br)cnc2N)CC1,0,0,0,0,0,64
COc1c(Cl)cc(Cl)cc1CNc1ccc(S(N)(=O)=O)cc1,0,326.6,0,0,0,0
COc1cc(/C=C/C(=O)OCC(=O)Nc2nnc(-c3ccccc3)o2)cc(OC)c1OC,0,0,0,0,-,-
O=C(COC(=O)c1cc(=O)c2ccccc2o1)Nc1ccc2ccccc2c1,0,0,0,0,0,0
Cc1cc(C)cc(NC(=S)N2CCC(NC(=O)C3CC3)CC2)c1,0,0,0,0,0,0
CC(=O)C(Sc1ccc2nnc(-c3ccc(F)cc3)n2n1)C(C)=O,0,0,0,0,0,89
O=[N+]([O-])c1ccccc1/C=C/C=N/n1c(-c2ccc(Cl)cc2)n[nH]c1=S,0,0,0,0,0,104
O=C(CSc1nccc(=O)[nH]1)Nc1ccc(Oc2ccccc2)cc1,0,0,0,0,0,0
COc1cc(NC(=O)SC2=NCCS2)cc(OC)c1,-,-,-,0,0,0
